Assay results taken from PubChem BioAssay.
Activity calls are given as the source filed them. Unless noted, the rule behind the calls is not given here.

Key:
[1] = resazurin metabolic signal in HepG2 cells – cell-based, resazurin fluorescence, 24 h, PK04 Diversity Set, profiling panel (AID 1172); details: HepG2 viability, higher = more signal
[2] = budding yeast growth changes without added modifier – OD600, strain BY4716, 24 h, basal condition, primary screen (AID 1173); details: S. cerevisiae BY4716 growth, OD600, 24 h; higher = more signal, called active from +8 up or from −8 down
[3] = viability profiling in MM1S myeloma cells – cell-based, resazurin fluorescence, basal, 24 h, PK04 Diversity Set, profiling panel (AID 1174); details: higher = more signal, called active from +8 up or from −8 down;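 note: MM1S multiple myeloma cell line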
[4] = target: Dihydroorotate dehydrogenase (quinone), mitochondrial (Plasmodium falciparum (isolate 3D7)) (UniProt Q08210); test: inhibition of P. falciparum DHODH – biochemical, C-terminal His tag, absorbance 600 nm, primary screen (AID 1175); details: PfDHODH enzyme, DCIP absorbance 600 nm; higher = more signal, called active from +8 up or from −8 down;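 note: recombinant parasite enzyme with a five histidine tag at its C terminus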
[5] = inhibition of PAO1 biofilm formation – strain PAO1, LB-PBS medium, absorbance 600 nm, primary screen (AID 1176); details: P. aeruginosa PAO1 growth/biofilm, A600, 12 h; higher = more signal
[6] = growth modulation of vineyard yeast isolate – strain RM11-1a, OD600, basal, 24 h, primary screen (AID 1177);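 note: cultures grown under basal conditions with no added stressor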; details: S. cerevisiae RM11-1a growth, OD600, 24 h; higher = more signal, called active from +8 up or from −8 down
[7] = growth of efflux-deficient E. coli DRC39 – strain DRC39, OD650, 24 h, E. coli filamentation inducers, primary screen (AID 1178);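 note: growth measured as culture turbidity by optical density at 650 nm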; details: E. coli DRC39 acrAB, higher = more signal, called active from +8 up or from −8 down
[8] = growth of efflux-deficient E. coli DRC39 – strain DRC39, OD650, 48 h, E. coli filamentation inducers, primary screen (AID 1179);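 note: screen aims at cell division blockers that make cells filament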; details: E. coli DRC39 delta-acrAB growth, higher = more signal, called active from +8 up or from −8 down
[9] = viability profiling in RPMI8226 myeloma cells – cell-based, resazurin fluorescence, basal, 24 h, PK04 Diversity Set, profiling panel (AID 1180); details: higher = more signal;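 note: RPMI8826 multiple myeloma cell line at 5000 cells per well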
[10] = target: E3 ubiquitin-protein ligase XIAP (Homo sapiens) (UniProt P98170); test: small molecules binding XIAP protein – biophysical, small-molecule microarray, fluorescence 635 nm, primary screen (AID 1181); details: higher = more signal;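 note: score merges 667 nm emission and signal to noise over triplicate slides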
[11] = tested on: XIP peptide (Xip251-270) binding; test: XIP fragment 251-270 binding compounds – biochemical, small-molecule microarray, fluorescence 635/667 nm, 0.1 µg/mL protein, primary screen (AID 1182); details: fluorescent protein binding, 635 nm, higher = more signal, called active from +8 up or from −8 down
XIP peptide (Xip251-270) = test: compounds binding XIP fragment 251-270 – biochemical, small-molecule microarray, fluorescence 635/667 nm, 0.5 µg/mL protein, primary screen (AID 1183); details: fluorescence 635 nm, higher = more signal
[12] = blood-stage malaria parasite viability loss – strain 3D7, DAPI fluorescence, 100 nL, primary screen (AID 1184);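 note: parasites grown inside human red blood cells in medium with human serum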; details: P. falciparum 3D7 growth, 3 d, higher = more signal
[13] = target: Homeobox protein Hox-A13 (Mus musculus) (UniProt Q62424); test: disruptors of Hoxa13 oligonucleotide interaction – biochemical, fluorescence polarization, labeled oligonucleotide, primary screen (AID 1185); details: Hoxa13:DNA binding, 15 min, higher = more signal, called active from +8 up or from −8 down
[14] = blockers of DNA damage checkpoint Chk1 activation – imaging, HeLa, hydroxyurea, phospho-Chk1 antibody, percent positive cells, primary screen (AID 1186); details: hydroxyurea-induced phospho-Chk1 immunofluorescence imaging, higher = more signal
[15] = blockers of DNA damage checkpoint Chk1 activation – imaging, HeLa, hydroxyurea, phospho-Chk1 nuclear intensity, primary screen (AID 1187); details: hydroxyurea-induced phospho-Chk1 immunofluorescence imaging, higher = more signal

Chain of E3 ubiquitin-protein ligase XIAP (Homo sapiens) (P98170 whole entry, looked up, the tested form may be a part): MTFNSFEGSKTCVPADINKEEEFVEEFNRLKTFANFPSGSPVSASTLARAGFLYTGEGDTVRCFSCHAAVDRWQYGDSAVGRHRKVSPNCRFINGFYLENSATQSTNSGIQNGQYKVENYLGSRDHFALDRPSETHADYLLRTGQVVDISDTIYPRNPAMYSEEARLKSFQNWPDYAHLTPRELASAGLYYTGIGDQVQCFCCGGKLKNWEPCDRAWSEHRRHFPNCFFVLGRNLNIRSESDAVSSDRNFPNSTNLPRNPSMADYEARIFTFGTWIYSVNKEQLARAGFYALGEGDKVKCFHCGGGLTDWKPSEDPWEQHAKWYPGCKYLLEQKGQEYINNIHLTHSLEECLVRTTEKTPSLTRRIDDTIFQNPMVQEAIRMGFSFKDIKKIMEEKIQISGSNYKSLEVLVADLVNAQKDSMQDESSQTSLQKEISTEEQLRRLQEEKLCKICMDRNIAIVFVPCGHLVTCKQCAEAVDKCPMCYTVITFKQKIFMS
Chain of Dihydroorotate dehydrogenase (quinone), mitochondrial (Plasmodium falciparum (isolate 3D7)) (Q08210 whole entry, looked up): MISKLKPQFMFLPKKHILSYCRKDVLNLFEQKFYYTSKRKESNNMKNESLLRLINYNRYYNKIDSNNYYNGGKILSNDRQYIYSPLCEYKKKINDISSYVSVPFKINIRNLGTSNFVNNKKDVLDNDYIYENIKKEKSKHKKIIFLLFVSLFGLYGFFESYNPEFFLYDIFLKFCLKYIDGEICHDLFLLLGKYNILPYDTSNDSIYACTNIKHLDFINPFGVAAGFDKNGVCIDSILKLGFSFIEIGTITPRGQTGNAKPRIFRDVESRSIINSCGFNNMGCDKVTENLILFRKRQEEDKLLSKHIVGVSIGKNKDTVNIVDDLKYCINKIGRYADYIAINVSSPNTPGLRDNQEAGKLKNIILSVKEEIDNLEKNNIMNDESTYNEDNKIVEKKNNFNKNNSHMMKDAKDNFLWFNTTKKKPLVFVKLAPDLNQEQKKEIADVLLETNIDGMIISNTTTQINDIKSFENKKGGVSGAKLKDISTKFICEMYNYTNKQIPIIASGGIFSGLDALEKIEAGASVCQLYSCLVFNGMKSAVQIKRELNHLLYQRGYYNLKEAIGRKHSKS
Chain of Homeobox protein Hox-A13 (Mus musculus) (Q62424 whole entry, looked up): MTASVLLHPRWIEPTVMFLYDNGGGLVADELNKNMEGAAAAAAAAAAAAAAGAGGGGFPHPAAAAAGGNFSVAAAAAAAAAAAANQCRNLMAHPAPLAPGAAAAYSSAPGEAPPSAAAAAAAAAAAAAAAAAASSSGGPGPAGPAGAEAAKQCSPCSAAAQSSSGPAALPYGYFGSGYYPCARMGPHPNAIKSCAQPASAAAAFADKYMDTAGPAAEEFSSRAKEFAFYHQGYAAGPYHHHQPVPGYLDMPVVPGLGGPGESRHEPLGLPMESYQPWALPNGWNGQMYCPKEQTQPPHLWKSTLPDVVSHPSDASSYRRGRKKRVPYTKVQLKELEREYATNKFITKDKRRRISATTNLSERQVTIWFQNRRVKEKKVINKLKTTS

Row | SMILES | z-score [1] | z-score [2] | z-score [3] | composite z-score [4] | z-score [5] | z-score [6] | z-score [7] | z-score [8] | z-score [9] | composite z-score [10] | composite z-score [11] | composite z-score (XIP peptide (Xip251-270)) | z-score [12] | z-score [13] | z-score [14] | z-score [15]
1 | C=CCC(OC(C)=O)[C@@H]1[C@@H](N(Cc2cc3ccccc3o2)C(=O)Cc2ccc(F)cc2)c2cc(OCCCO)ccc2N1C(=O)c1ccc2ccccc2c1 (some centres not stated) | -0.081 | 0.615 (inactive) | 0.514 (inactive) | -1.04 (inactive) | 0.35 (inactive) | -0.41 (inactive) | -0.698 (inactive) | -0.649 (inactive) | 0.304 | 0.555 | -0.231 (inactive) | -0.271 | 1.15 | -1.95 (inactive) | 0.608 (inactive) | 0.308 (inactive)
2 | COC1OC[C@]2(C)[C@H]3C4=C(CN2C(=O)OC(C)(C)C)[C@H](C)C(CO)C(CO)C4CC[C@@H]13 (some centres not stated) | -1.1 | 1.14 (inactive) | -1.25 (inactive) | -0.0528 (inactive) | 0.523 (inactive) | 1.06 (inactive) | -0.34 (inactive) | 0.154 (inactive) | -0.975 | 0.243 | 1.48 (inactive) | 0.745 | -0.892 | -4.97 (inactive) | 0.495 (inactive) | -0.0531 (inactive)
3 | CC(CO)N1C(=O)[C@@H]2[C@H]3C(=O)OCC=C[C@H]3OC23C=CCN(CCN2CCOCC2)C(=O)[C@@H]13 (some centres not stated) | 0.0843 | 0.0245 (inactive) | -0.622 (inactive) | -0.0564 (inactive) | -0.649 (inactive) | -0.169 (inactive) | -0.55 (inactive) | -0.733 (inactive) | -0.266 | -0.0046 | -0.0198 (inactive) | 0.154 | 0.177 | -5.37 (inactive) | -0.259 (inactive) | -0.252 (inactive)
4 | COC(=O)[C@@]1(Cc2ccccc2N=[N+]=[N-])N=C(c2ccc(OCCCO)cc2)O[C@H]1c1ccccc1N=[N+]=[N-] | -4.43 | -0.596 (inactive) | -8.41 (active) | -0.071 (inactive) | 0.715 (inactive) | 0.897 (inactive) | 2.12 (inactive) | 1.91 (inactive) | -6.83 | 0.0296 | 0.764 (inactive) | 0.848 | -2.03 | -0.305 (inactive) | -0.362 (inactive) | -0.267 (inactive)
5 | CCOC(=O)C[C@H]1[C@H](OC(=O)Cc2ccc3c(c2)OCO3)[C@@H](NC(=O)Cc2ccc(OC)cc2)c2cc(OCCCO)ccc2N1C(=O)c1ccc2ccccc2n1 | -0.337 | -1.12 (inactive) | 0.853 (inactive) | -0.689 (inactive) | 0.82 (inactive) | -2.18 (inactive) | 2.3 (inactive) | 2.12 (inactive) | 0.0153 | 0.0526 | -0.16 (inactive) | 0.0481 | -0.919 | -3.37 (inactive) | -0.996 (inactive) | -0.347 (inactive)
6 | CCCC[C@@H]1C[C@H]1[C@@H](NC(=O)Cc1ccccc1)c1ccc(-c2ccccc2)cc1 | 1.21 | 0.953 (inactive) | 0.143 (inactive) | 0.183 (inactive) | -1.19 (inactive) | 0.636 (inactive) | -0.104 (inactive) | 0.289 (inactive) | -1.18 | -0.0351 | 0.33 (inactive) | -0.135 | -0.456 | -0.559 (inactive) | -0.584 (inactive) | -0.541 (inactive)
7 | COCCOC(=O)N1C(=O)[C@@]2(c3cc(C#Cc4ccc(OC)cc4)ccc31)[C@H](C(=O)Nc1nc3ccccc3s1)[C@H]1C(=O)O[C@H](c3ccccc3)[C@H](c3ccccc3)N1[C@@H]2c1ccc(O)cc1 | -0.154 | -0.43 (inactive) | 0.529 (inactive) | 1.17 (inactive) | 0.609 (inactive) | 0.735 (inactive) | 0.275 (inactive) | -0.591 (inactive) | 0.85 | 0.012 | -0.363 (inactive) | 0.748 | -1.89 | -0.829 (inactive) | -0.519 (inactive) | -0.999 (inactive)
